High-throughput results: PubChem, several laboratories
Cl transport mod: KCC2 cotransporter modulators, thallium flux, primary screen, cell-based, HEK293 KCC2, FluoZin-2 fluorescence, MLSMR; Solute carrier family 12 member 5 (Homo sapiens), Q9H2X9; AID 1456, 2008; B-score of Tl+ flux slope (higher = more flux/activation; lower = inhibition) at 10 µM; 2.2% of 190,000 active; KCC2 cells, thallium flux FluoZin-2 fluorescence;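 active = thallium flux slope and its plate-corrected score both differing from the plate sample mean at a set confidence after two filtering rounds, in either direction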;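 also: slope of fluorescence scaled to starting intensity during 10 to 20 s after thallium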
Calb FLC: C. albicans growth inhibition with fluconazole, primary screen, CaCi-2 strain, Alamar Blue fluorescence; C. albicans CaCi-2 (fluconazole-resistant clinical isolate) + fluconazole, 48 h; growth inhibition, % (no concentration beside the values); 0.57% of 300,000 active; AID 1979, 2009;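 active = growth inhibition above about 58% in most replicates, limit read from the data, passing the limit was not always enough; inconclusive = exactly half the replicates above a set limit; inactive = most replicates below a set limit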;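 also: all wells also contain fluconazole at 8 µg/ml as a sub-toxic cotreatment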
H9c2 protect: cardioprotection against H2O2-induced cell death, primary screen, uHTS, H9c2 cells, ATPLite luminescence; H9c2 cardiomyocytes, H2O2 injury protection, 2 h; protection from H2O2 cell death, % at 20 µM; 0.63% of 360,000 active; AID 588492, 2011;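 active = compounds giving at least 50% protection of heart cells from peroxide-induced death in the single-dose screen, raw or plate-pattern-corrected value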
Efflux pump mplx: inhibitors of Candida efflux pumps in yeast, primary screen, S. cerevisiae, Nile Red, multiplex; S. cerevisiae Candida pump triplex; AID 485275, 2010; inhibition, % at 10 µM; 0.44% of 330,000 active;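 active = plate passing quality check with inhibition over a set limit, or well fluorescence over plate mean plus 4 SD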;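 also: Nile Red retained in pooled yeast measured as flow cytometry median fluorescence; higher means more Nile Red kept so more efflux inhibition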
PHOSPHO1 block: PubChem AID 1565. 1.1% of 290,000 active. Phosphoethanolamine/phosphocholine phosphatase (Homo sapiens), Q8TCT1. recombinant PHOSPHO1, absorbance phosphatase assay. inhibition, % at 13.3 µM; in the data active = inhibition above about 60%
Target sequence (Q8TCT1 whole entry, looked up): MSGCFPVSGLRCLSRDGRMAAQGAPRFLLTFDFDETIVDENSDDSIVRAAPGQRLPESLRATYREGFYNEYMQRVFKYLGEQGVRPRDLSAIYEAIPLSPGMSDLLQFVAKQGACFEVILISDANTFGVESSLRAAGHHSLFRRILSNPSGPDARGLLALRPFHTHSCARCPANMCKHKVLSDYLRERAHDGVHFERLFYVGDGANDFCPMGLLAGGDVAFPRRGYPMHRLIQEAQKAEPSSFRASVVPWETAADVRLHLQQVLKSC
KCC2 secondary: KCC2 modulators in sodium-free buffer, confirmation, cell-based, HEK293 KCC2, thallium flux, secondary assay. shares compounds with Cl transport mod. normalised thallium flux (F/F0 slope) at 10 µM. 15% of 3,700 active. FluoZin2 fluorescence; stronger effect = higher value;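 active = thallium flux slope above the same plate's solvent-only control mean plus 3 SD; inconclusive = the two replicate wells disagree; inactive = no significant difference from solvent-only control wells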
KCC2 bumet counter: thallium flux persisting under bumetanide in KCC2 cells, confirmation, counter-screen for KCC2 modulator project, cell-based, HEK293 KCC2, FluoZin2, secondary assay 3. shares compounds with Cl transport mod. HEK293-KCC2 + bumetanide/ouabain; stronger effect = higher value. normalized thallium flux at 10 µM. 49% of 3,700 active. AID 1714, 2009;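 active = thallium entry rate above the same plate's blocked-transporter control wells by more than 3 SD; inconclusive = the two repeat wells disagree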;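 also: raw slope of fluorescence over initial fluorescence between 10 and 20 s after thallium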
KCC2 secondary2: KCC2 modulators without ouabain present, confirmation, cell-based, HEK293 KCC2, thallium flux, FluoZin2, secondary assay 2. shares compounds with Cl transport mod. thallium flux FluoZin2 fluorescence; actives lie on both sides; F/F0 rise rate, 10–20 s post-thallium. normalized thallium flux at 10 µM. 23% of 3,700 active. AID 1715, 2009;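 active = thallium flux slope more than 3 SD above or below the plate's solvent-only control mean, mostly below; inconclusive = the two repeat wells disagreed; inactive = no significant shift from solvent-only controls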
HEK293 Tl flux: thallium flux modulation in parental HEK cells, confirmation, counter-screen for KCC2 modulator project, cell-based, counterscreen 1; shares compounds with Cl transport mod; thallium flux rate (normalised fluorescence) at 10 µM; HEK293 parental cells, thallium flux FluoZin2, ouabain; baseline-ratio fluorescence slope, 10–20 s after thallium; 46% of 3,700 active;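 active = thallium flux rate significantly above the same plate's solvent-only control wells, beyond their mean plus 3 SD; inconclusive = the two replicate wells gave conflicting results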
KCC2 retest ouab: KCC2 inhibitors and activators, ouabain retest, confirmation, HEK-KCC2 cells. shares compounds with Cl transport mod. HEK293-KCC2, thallium flux FluoZin2 fluorescence; bidirectional: low = inhibitor, high = activator. raw Tl+ flux slope (below DMSO = inhibition, above = activation) at 10 µM. 48% of 3,700 active. AID 1717, 2009;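 active = thallium flux slope beyond 3 SD from same-plate DMSO control mean in most replicates, usually higher, sometimes lower; inconclusive = repeat tests gave conflicting results; inactive = no significant difference from controls in most replicates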;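 also: slope of initial-normalized fluorescence between seconds 10 and 20 after thallium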
HEK counter2: native HEK Tl+ uptake effects, second counter-screen – HEK cells, counterscreen 2, counter-screen for KCC2 modulator project, confirmation; shares compounds with Cl transport mod; HEK293 parental, thallium flux FluoZin-2 fluorescence slope; thallium flux slope at 10 µM; 33% of 3,700 active; AID 1718, 2009;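 active = thallium flux slope above the same plate's solvent-control mean plus 3 SD in both duplicate wells; inconclusive = duplicate wells that disagreed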;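 also: run without ouabain in cells lacking the KCC2 cotransporter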
Of the large screens only hits and unclear results are named; the others gave an inactive call (follow-up assays come after a bar, where shown). An excerpt weighted towards active compounds, which were near 3.3% of everything screened.

NS(=O)(=O)c1ccc(NC2=CC(=O)C(=O)c3ccccc32)cc1	none (no result: Cl transport mod)
O=C(Cn1cnc2c(nnn2Cc2ccccc2)c1=O)N1CCN(c2ccccc2)CC1	Cl transport mod -4.46 | KCC2 secondary inactive | KCC2 bumet counter inactive | KCC2 secondary2 inactive | HEK293 Tl flux inactive | KCC2 retest ouab 0.0144 | HEK counter2 inactive
O=S(=O)(NCc1csc(-c2cccnc2)n1)c1cccs1	none
S=c1[nH]nc(-c2ccc(Cl)cc2Cl)n1Cc1ccccc1	Cl transport mod 9, PHOSPHO1 block 60 | KCC2 secondary inactive | KCC2 bumet counter 0.039 | KCC2 secondary2 inconclusive | HEK293 Tl flux 0.021 | KCC2 retest ouab 0.034 | HEK counter2 0.023
O=C(NNC(=O)c1cc2ccccc2o1)c1ccc(Cl)cc1	Cl transport mod 8.7 | KCC2 secondary inactive | KCC2 bumet counter 0.024 | KCC2 secondary2 inactive | HEK293 Tl flux 0.011 | KCC2 retest ouab inconclusive | HEK counter2 0.012
Cc1cc(C)c(OCC(=O)OCCNC(=O)c2cccnc2)c(C)c1	none
CCN(CC)C(=O)C1=C(C)N(Cc2ccc(C(C)(C)C)cc2)C(=O)C(CC(=O)NC2CCCC2)C1 (centres undefined)	none (no result: Cl transport mod, Calb FLC, Efflux pump mplx, PHOSPHO1 block)
Cc1ccccc1OCC(=O)NNC(=O)CCN1C(=O)c2ccccc2C1=O	Cl transport mod -3.9 | KCC2 secondary inactive | KCC2 bumet counter inactive | KCC2 secondary2 0.023 | HEK293 Tl flux inactive | KCC2 retest ouab inconclusive | HEK counter2 inactive
CC(C)N(C)c1ncnc2c1ncn2[C@H]1CN(Cc2ccc(-c3ccccc3)cc2)C[C@@H](CO)O1	none (no result: Cl transport mod, Calb FLC, Efflux pump mplx, PHOSPHO1 block)
CCCCOc1ccc(Cc2c(COCC)[nH]c(=S)[nH]c2=O)cc1	Cl transport mod 15 | KCC2 secondary inconclusive | KCC2 bumet counter 0.099 | KCC2 secondary2 0.043 | HEK293 Tl flux 0.026 | KCC2 retest ouab 0.053 | HEK counter2 0.028
O=C(CCl)Nc1ccc(-c2ccccc2)cc1	Calb FLC 91.6
Cc1ccc(CCNC(=O)C2CCC(CNc3c(N4CCCC4)c(=O)c3=O)CC2)cc1 (centres undefined)	none (no result: Cl transport mod) | KCC2 secondary inactive | KCC2 bumet counter inconclusive | KCC2 secondary2 inactive | HEK293 Tl flux inconclusive | KCC2 retest ouab inactive | HEK counter2 inactive
O=C(Nc1nc(-c2ccccn2)cs1)Nc1ccc(F)cc1F	none (no result: Cl transport mod)
COc1ccc(Nc2cc(C)nc3ccccc23)cc1	none | KCC2 secondary inactive | KCC2 bumet counter 0.008 | KCC2 secondary2 inactive | HEK293 Tl flux inactive | KCC2 retest ouab inactive | HEK counter2 inactive
